# Measured values reported in ChEMBL document CHEMBL3988442, “University of Dundee, Small-Polar-MMV Screening Library” (2021).
# Hit rate of the full screen: of about 48,000 compounds, about 13,000 (27%) showed an effect of 50% or more. The list shows a part of the results.
# Test system: Wolbachia pipientis
# Test: Anti-Wolbachia Cell-Based Screen
# Assay type: functional
# Design: scale not given: in the data most compounds retested in dose-response had high values
# Conditions: 5 µM
row,SMILES,Percent Effect
1,COc1cccc(Cl)c1C(C(=O)O)N(C)Cc1nnc(C)o1 (stereo unspecified),7.233%
2,O=C(O)C(F)(F)F.c1cncc(N2CCCn3nnc(COCC4CC4)c3C2)c1,122.7%
3,Cc1cc2ncc(C(C)NCc3cccnc3)c(C)n2n1 (stereo unspecified),0.9631%
4,CC(C)[C@@H]1CN(Cc2cnc(C3CCCCC3)nc2)C[C@H]1C(=O)O,-8.433%
5,CCn1cc(CN2CCCn3nc(CNS(C)(=O)=O)cc3C2)c(C)n1,-7.534%
6,Cc1ccsc1CN1CCc2c(nc(N3CCCCC3C)[nH]c2=O)C1 (stereo unspecified),117.5%
7,Cc1[nH]ccc1C(=O)N1CCCC(c2ccc(C(=O)O)cc2)C1 (stereo unspecified),104%
8,CCn1cnnc1CNC(=O)NC(c1ccccc1)C1CCCC1 (stereo unspecified),9.923%
9,CN(C)CC1CN(Cc2csc(C3CCCC3)n2)CCO1 (stereo unspecified),6.428%
10,Cc1cc(C)c(C(=O)N(CCO)Cc2ccccc2F)c(=O)[nH]1,-8.709%
11,COc1ccc([C@@H]2CN(Cc3ccncc3)C[C@H]2N(C)C)cc1,115.9%
12,O=S(=O)(NCCn1cc(C2CCOC2)nn1)c1ccc(Cl)cc1 (stereo unspecified),2.449%
13,COc1ccc(-n2ccc(C(=O)NCCN3CCCCC3C)n2)cc1 (stereo unspecified),-3.568%
14,Cc1cnn(CC2CN(Cc3nnc(C4CC4)o3)CCO2)c1 (stereo unspecified),-1.438%
15,CN(C)c1ncc(I)c(C2CCCN2S(C)(=O)=O)n1 (stereo unspecified),113.9%
16,CN(C)CCn1c2c(ccc1=O)CCN(Cc1cnn(C)c1)CC2.O=C(O)C(F)(F)F.O=C(O)C(F)(F)F,120.7%
17,CC(C)c1ncncc1C(=O)NCCN1CCCS1(=O)=O,-1.199%
18,Cc1cccc(N2CCC3(CCCN3Cc3cnn(C)c3C)CC2)n1,9.163%
19,CCCC1CCN(C(=O)c2coc(COc3ccc(OC)cc3)n2)C1 (stereo unspecified),13.18%
20,O=C(Cn1cnnn1)Nc1ccc(F)cc1OCC1CC1,11.02%
21,Cc1noc([C@@H]2CCCN2C(=O)C2CCN(C(=O)C3CCC3)CC2)n1,-13.41%
22,Cc1noc(NC(=O)c2ccc(Br)s2)n1,1.553%
23,CCC(C)N(Cc1cccnc1)Cc1ccc2c(c1)OCCO2 (stereo unspecified),9.848%

row,SMILES,Percent Effect
1,Cc1cnn(CC2CCN(CC(O)COc3ccccc3)CC2)c1 (stereo unspecified),7.728%
2,Cc1nn(C)cc1-c1ccnc(N(C)Cc2ccoc2)n1,-63.97%
3,CN(CCc1ccccc1)c1cnn(C)c(=O)c1Br,67.25%
4,COc1ccc(CNC(=O)NCCc2csc(C)n2)cn1,78.6%
5,Cc1cccc(C2CCCN(C(=O)C3CCN(CC(N)=O)CC3)C2)c1 (stereo unspecified),-11.42%
6,O=C(NC1CCCC1)c1nc2c(o1)CN(CCO)C2,4.983%
7,COCCNCc1cc2c(C)cc(C)cc2n2c(=O)n(C)nc12,88.13%
8,COc1cc2[nH]c(=O)c(CN3CCCC(CO)C3)cc2c(OC)c1OC (stereo unspecified),1.788%
9,Cc1cccc(S(=O)(=O)NC(=O)CN(C)Cc2ccccc2)c1,-8.063%
10,CCN(CCN1CCCCCC1)C(=O)c1cnc(-c2cccnc2)nc1,-4.892%
11,COCCn1cc2c(n1)C(CNCc1ccsc1)OCC2.O=C(O)C(F)(F)F (stereo unspecified),95.33%
12,Cc1cc(C)n(C2CCCN(C(=O)c3ccnc(N(C)C)c3)C2)n1 (stereo unspecified),-18.09%
13,COc1ccccc1OCCNc1snc(Cl)c1C#N,-4.663%
14,N#Cc1ccc(N2CCC3(CCCN(c4ccccn4)C3)C2)nc1.O=C(O)C(F)(F)F (stereo unspecified),-3.068%
15,Cc1occc1C(=O)N1CCC[C@]2(C[C@@H](OCc3ccncc3)CO2)C1.O=C(O)C(F)(F)F,-11.73%
16,CCc1nc(N2CCN(Cc3ncccc3C)CC2)c2cnn(C)c2n1,1.339%
17,Cc1cnc(N2CC[C@@]3(O)CCCC[C@H]3C2)nc1-c1ccnn1C,-8.985%
18,COc1cccc(CNCc2nc3ccccc3c(=O)[nH]2)c1,145%
19,CC(C)(C)S(=O)(=O)c1ccc(N2CCN(c3ccccc3)CC2)nn1,15.82%
20,Cc1occc1C(=O)N1CCC2(CCCN(CC3CCC3)C2=O)C1 (stereo unspecified),-0.1295%
21,Cc1ccc(-n2cc(CN3CCOCC3)c(-c3cccc(C)c3)n2)cc1,0.1947%
22,CCCc1nnc(NC(=O)N2CCCC(NC(C)=O)C2)s1 (stereo unspecified),-6.221%
23,CN1CC2(CCN(Cc3ncc[nH]3)CC2)CC1=O,-5.481%

row,SMILES,Percent Effect
1,COc1ccc(Cc2nnc3n2N=C(C(C)(C)C)CS3)cc1,3.244%
2,Cc1cccnc1CN1CC[C@H](Oc2cccc(F)c2)[C@@](C)(O)C1,112.2%
3,COCCCNC(=O)CN(C)C(=O)c1cc(C)ccc1O,-8.655%
4,CCNC(=O)[C@@H]1C[C@H](N)CN1c1cc(CC)nc(N(C)C)n1,116.6%
5,CCn1cnnc1C1CCN(C(=O)c2ccoc2C)CC1,104.9%
6,c1ccc2c(Cc3nnc([C@H]4CCN(C5CCC5)C4)o3)c[nH]c2c1,-3.783%
7,Cc1cccc(N2CC3(CCN(c4nncs4)C3)CC2=O)c1 (stereo unspecified),106.3%
8,CC(C)N(Cc1ccc(C#N)cc1)Cc1nnsc1Cl,-0.2197%
9,CCc1cc(N[C@H]2CCC[C@H]2O)n2nccc2n1,-17.41%
10,CS(=O)(=O)c1ccc(CNC(=O)NCC2CCOC2)cc1 (stereo unspecified),-15.52%
11,O=C(NC1CC1)N1CCc2ccc(=O)n(CCN3CCCC3)c2CC1.O=C(O)C(F)(F)F,-8.445%
12,CCN(CC)C(=O)CN(C)C1CCc2ccccc21 (stereo unspecified),-5.842%
13,O=C(c1cccc(F)c1)N1C[C@H]2CCCC(OCc3cccnc3)[C@H]2C1 (stereo partly specified),7.164%
14,CCOCC(=O)NCCCn1ccnc1-c1ccccc1,90.19%
15,CC(C)C(=O)N1CC[C@H]2N(C)CC[C@@]2(C(=O)Nc2cccnc2)CC1.O=C(O)C(F)(F)F.O=C(O)C(F)(F)F,118.9%
16,COc1ccc2cc(C3CN(C(=O)CCNC(C)=O)CCO3)ccc2c1 (stereo unspecified),-5.377%
17,Cc1ccsc1C(=O)N1CC2CC1(C(=O)NCC1CC1)C2,-19.62%
18,COc1ccccc1NC(=O)CSC1CCc2ccccc2NC1=O (stereo unspecified),14.42%
19,Cn1nc(CN2CCCC2)c2c1CN(c1cnccn1)CC2.O=C(O)C(F)(F)F.O=C(O)C(F)(F)F,110%
20,Cc1cnn(CC2CCCN2C(=O)c2sccc2C#N)c1 (stereo unspecified),-6.888%
21,CC(C)N1CCC(Nc2ccn(Cc3ccccn3)n2)C1=O (stereo unspecified),7.705%
22,Cc1nc(SCC(=O)Nc2ccc(C(N)=O)cc2)c(C#N)c(C)c1C,108.9%
23,Cc1cnn(CC2CN(CC(=O)NCCc3cccs3)CCO2)c1 (stereo unspecified),-8.737%

row,SMILES,Percent Effect
1,CC(C)c1nc(C2CCCN2CCNS(C)(=O)=O)no1 (stereo unspecified),98.61%
2,NCCC1CN(Cc2cnc3c(-c4ccccc4)cnn3c2)CCO1 (stereo unspecified),4.404%
3,CC(=O)N1CCC2(CC1)CN(C(=O)c1ccc3c(c1)OCCO3)C2,-18.73%
4,NC(=O)Nc1cccc(CNC(=O)CCCc2ccccc2)c1,3.307%
5,O=C(NCC1OCCc2cn(CC3CCOCC3)nc21)c1ccncc1.O=C(O)C(F)(F)F (stereo unspecified),-2.103%
6,CN(C)c1ccccc1C(=O)N1CCOC2(CNCCOC2)C1 (stereo unspecified),-52.05%
7,C[C@H](NS(C)(=O)=O)C(=O)NCc1cc(-c2ccco2)n[nH]1,75.56%
8,O=C(NCc1ccccc1)c1nc2c(o1)CN(C(=O)c1cccnc1)C2.O=C(O)C(F)(F)F,-11.3%
9,CCOC(=O)c1ccc(CNC(=O)c2ccc(C)nc2)o1,18.5%
10,Cc1oncc1NS(=O)(=O)c1c[nH]c2ncccc12,-22.29%
11,O=C(CCCOc1cccc(F)c1)N1CCCC(n2cncn2)C1 (stereo unspecified),133%
12,Cc1cc(C)n(CC(C)NCCN2CCc3ccccc32)n1 (stereo unspecified),20.38%
13,CN(CC1CC1)S(=O)(=O)c1ccc(C(F)(F)F)cc1C#N,-1.577%
14,COc1c(C2CCCN2C(=O)c2cccc(C(N)=O)c2)c(C)nn1C (stereo unspecified),8.718%
15,CC(=O)NCc1nc(CC(C)C)nn1-c1cccc(C)c1,-6.896%
16,CN1CCN(C[C@@H]2OC[C@H]3CN(Cc4ccsc4)CC[C@H]32)CC1.O=C(O)C(F)(F)F.O=C(O)C(F)(F)F.O=C(O)C(F)(F)F,-2.359%
17,O=C(c1ccc(O)c(Cl)c1)N(Cc1ccncc1)C1CC1,5.687%
18,Cn1c(CO)nnc1SCc1c(F)cccc1Br,6.099%
19,CCNc1ncc(C(=O)N2CCc3c(nc(C)nc3N(C)C)C2)cn1,95.13%
20,O=C1COC[C@H]([C@H](O)c2ccc(NC(=O)c3ccco3)cc2)N1,-8.877%
21,CNc1ccc(CC2CCCN(C(=O)c3scnc3C)C2)nn1 (stereo unspecified),109.5%
22,O=C1NCCCCC1NS(=O)(=O)N1CCCCCC1 (stereo unspecified),41.49%
23,CC(CS(C)(=O)=O)N(C(=O)c1ccc(Cl)s1)C1CC1 (stereo unspecified),-8.906%

row,SMILES,Percent Effect
1,Cc1c2c(C(F)F)cc(SCC(=O)O)nc2nn1C,97.91%
2,O=C(CN1CCN(CCO)CC1)NCc1ccc(Cl)s1,-5.807%
3,COCCn1cc(NC(=O)C(C)CCc2ccccc2F)ccc1=O (stereo unspecified),-6.604%
4,O=C(CN1CCS(=O)(=O)CC1)NC1CCOc2ccccc21 (stereo unspecified),5.265%
5,O=C(NC1CCCC1)N1CCCCC1c1nc(C2CC2)no1 (stereo unspecified),105.7%
6,Cn1cc(CNc2ccc(CCO)cc2)c(-c2ccncc2)n1,4.489%
7,CC(NC(=O)NCC1(c2ccccc2)CCC1)c1nncn1C (stereo unspecified),0.9782%
8,Cc1cncc(C(=O)N2CCCC3(CCCN3S(C)(=O)=O)C2)c1 (stereo unspecified),-8.185%
9,Cc1ccc(C(=O)N2CCSCC2)cc1N1CCNC1=O,-1.525%
10,COC(=O)c1cccn1C1CCN(C(=O)c2cc(C)ccc2O)CC1,-6.759%
11,Cc1nc(CN2Cc3cn(C)nc3C(COCC3CC3)C2)cs1 (stereo unspecified),-15.47%
12,CCOc1ccccc1-c1noc(CN2CCN(CCOC)CC2)n1,9.475%
13,CCCc1nn(C2CCN(C(C)C)C2=O)c(=O)o1 (stereo unspecified),-9.274%
14,Cc1cc(C(=O)NCc2ccc(F)cc2)c2c(C3CCNC3)noc2n1 (stereo unspecified),105.3%
15,COc1c(CNC2CCCOc3ccc(F)cc32)c(C)nn1C.Cl (stereo unspecified),-15.22%
16,CNC(=O)c1ccc(NC(=O)NC(C)c2cc(C)oc2C)c(C)c1 (stereo unspecified),-1.593%
17,O=C(NCC1CC1)c1cc(Cl)c2c(c1)OCCCO2,-14.68%
18,CC(C)c1nc(CCN(C)C(=O)C2COc3ccccc3C2)no1 (stereo unspecified),-22.02%
19,CN(C)Cc1nnc(C2CCCN(c3ncccc3F)C2)n1C (stereo unspecified),-23.88%
